From PubChem BioAssay AID1159580 (chemical genetic matrix, 2015)
About 2,000 (36%) of roughly 5,500 compounds were called active. Not shown: some 18% with an inconclusive outcome. The list shows a part of the results. A number with no mark means an inactive call. Cut-off read from the data, not from the text of the source: active = normalized growth mostly below about 0.91 (no sharp cut-off); inconclusive = no clear call, values can overlap the other calls; inactive = mostly above about 0.92.

Assay: chemical genetic growth profiling, strain panel (AID 1159580);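 note: tested at 20 µM; growth read once vehicle control cultures reached saturation at 30 °C; 1 = growth at the plate median or of vehicle wells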
Settings: S. cerevisiae deletion strains, growth OD

## COC(=S)Nc1cc(Cl)cc(Cl)c1
Locus YAR019C, strain CDC15, stronger effect = lower value
  normalized growth: 0.938
Locus YBL105C, strain PKC1, stronger effect = lower value
  normalized growth: 0.94
Locus YBR135W, strain CKS1, stronger effect = lower value
  normalized growth: 0.935
Locus YBR136W, strain MEC1, stronger effect = lower value
  normalized growth: 0.94
Locus YBR160W, strain CDC28, stronger effect = lower value
  normalized growth: 0.935
Locus YDL017W, strain CDC7, stronger effect = lower value
  normalized growth: 0.938
Locus YDL028C, strain MPS1, stronger effect = lower value
  normalized growth: 0.939
Locus YDL101C, strain DUN1, stronger effect = lower value
  normalized growth: 0.949
Locus YDL108W, strain KIN28, stronger effect = lower value
  normalized growth: 0.943
Locus YDL132W, strain cdc53, stronger effect = lower value
  normalized growth: 0.95
Locus YDL214C, strain PRR2, stronger effect = lower value
  normalized growth: 0.702
Locus YDR052C, strain DBF4, stronger effect = lower value
  normalized growth: 0.935
Locus YDR054C, strain cdc34, stronger effect = lower value
  normalized growth: 0.959
Locus YDR226W, strain ADK1, stronger effect = lower value
  normalized growth: 0.921
Locus YDR477W, strain SNF1, stronger effect = lower value
  normalized growth: 0.685 (active)
Locus YER123W, strain YCK3, stronger effect = lower value
  normalized growth: 0.608 (active)
Locus YER133W, strain GLC7, stronger effect = lower value
  normalized growth: 0.559 (active)
Locus YFL009W, strain cdc4, stronger effect = lower value
  normalized growth: 0.912
Locus YFL029C, strain CAK1, stronger effect = lower value
  normalized growth: 0.919
Locus YFR003C, strain YPI1, stronger effect = lower value
  normalized growth: 0.941
Locus YFR019W, strain FAB1, stronger effect = lower value
  normalized growth: 0.828
Locus YFR028C, strain CDC14, stronger effect = lower value
  normalized growth: 0.966
Locus YGR040W, strain KSS1, stronger effect = lower value
  normalized growth: 0.662 (active)
Locus YGR052W, strain FMP48, stronger effect = lower value
  normalized growth: 0.698
Locus YGR092W, strain DBF2, stronger effect = lower value
  normalized growth: 0.452 (active)
Locus YHR030C, strain SLT2, stronger effect = lower value
  normalized growth: 0.577 (active)
Locus YHR079C, strain IRE1, stronger effect = lower value
  normalized growth: 0.499 (active)
Locus YHR082C, strain KSP1, stronger effect = lower value
  normalized growth: 0.633
Locus YHR205W, strain SCH9, stronger effect = lower value
  normalized growth: 0.659
Locus YIL147C, strain SLN1, stronger effect = lower value
  normalized growth: 0.929
Locus YJL095W, strain BCK1, stronger effect = lower value
  normalized growth: 0.584
Locus YJL128C, strain PBS2, stronger effect = lower value
  normalized growth: 0.935
Locus YJL157C, strain FAR1, stronger effect = lower value
  normalized growth: 0.679 (active)
Locus YJR016C, strain ILV3, stronger effect = lower value
  normalized growth: 0.925
Locus YJR066W, strain TOR1 (second series), stronger effect = lower value
  normalized growth: 0.653
Locus YJR066W, strain TOR1, stronger effect = lower value
  normalized growth: 0.604
Locus YKL048C, strain ELM1, stronger effect = lower value
  normalized growth: 0.816
Locus YKL067W, strain YNK1, stronger effect = lower value
  normalized growth: 0.704 (active)
Locus YKL101W, strain HSL1, stronger effect = lower value
  normalized growth: 0.762
Locus YKL193C, strain SDS22, stronger effect = lower value
  normalized growth: 0.919
Locus YKL203C, strain TOR2, stronger effect = lower value
  normalized growth: 0.697 (active)
Locus YLR113W, strain HOG1, stronger effect = lower value
  normalized growth: 0.458 (active)
Locus YLR133W, strain CKI1, stronger effect = lower value
  normalized growth: 0.742
Locus YLR403W, strain SFP1, stronger effect = lower value
  normalized growth: 0.569 (active)
Locus YML070W, strain DAK1, stronger effect = lower value
  normalized growth: 0.644 (active)
Locus YMR001C, strain CDC5, stronger effect = lower value
  normalized growth: 0.935
Locus YMR205C, strain PFK2 (second series), stronger effect = lower value
  normalized growth: 0.747 (active)
Locus YMR277W, strain FCP1, stronger effect = lower value
  normalized growth: 0.932
Locus YNL006W, strain LST8, stronger effect = lower value
  normalized growth: 0.936
Locus YNL020C, strain ARK1, stronger effect = lower value
  normalized growth: 0.727
Locus YNL161W, strain CBK1, stronger effect = lower value
  normalized growth: 0.934
Locus YNL183C, strain NPR1, stronger effect = lower value
  normalized growth: 0.544 (active)
Locus YNL207W, strain RIO2, stronger effect = lower value
  normalized growth: 0.927
Locus YNL222W, strain SSU72, stronger effect = lower value
  normalized growth: 0.933
Locus YNL307C, strain MCK1 (second series), stronger effect = lower value
  normalized growth: 0.599 (active)
Locus YOL078W, strain AVO1, stronger effect = lower value
  normalized growth: 0.923
Locus YOL136C, strain PFK27, stronger effect = lower value
  normalized growth: 0.648 (active)
Locus YOR061W, strain CKA2, stronger effect = lower value
  normalized growth: 0.719
Locus YOR119C, strain RIO1, stronger effect = lower value
  normalized growth: 0.746
Locus YOR231W, strain MKK1, stronger effect = lower value
  normalized growth: 0.585
Locus YOR329C, strain SCD5, stronger effect = lower value
  normalized growth: 0.929
Locus YPL031C, strain PHO85, stronger effect = lower value
  normalized growth: 0.564 (active)
Locus YPL153C, strain RAD53, stronger effect = lower value
  normalized growth: 0.588 (active)
Locus YPL204W, strain HRR25, stronger effect = lower value
  normalized growth: 0.567 (active)
Locus YPL209C, strain IPL1, stronger effect = lower value
  normalized growth: 0.935
Locus YPL256C, strain CLN2, stronger effect = lower value
  normalized growth: 0.627 (active)
Locus YPR025C, strain CCL1, stronger effect = lower value
  normalized growth: 0.936
Locus YPR106W, strain ISR1, stronger effect = lower value
  normalized growth: 0.927
Locus YPR111W, strain DBF20, stronger effect = lower value
  normalized growth: 0.96
Strain NNK1, stronger effect = lower value
  normalized growth: 0.936
Strain TSCII, stronger effect = lower value
  normalized growth: 0.913
